Experimental findings from PubChem BioAssay are described below.

SMILES strings stand for the structures. Calls of active or inactive are those of the source. Unless noted, the rule behind the calls is not given here.

For test [1], the system named is Wnt5a (protein binding on small-molecule microarray). In words: small molecules binding Wnt5a protein – biophysical, small-molecule microarray, 635/667 nm fluorescence, primary screen (AID 1142).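 Note: fluorescence read at 667 nm with signal to noise per printed feature.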 Particulars: 635 nm fluorescence, higher = more signal.
Test [2] in a line: ATP-based viability of Huh7 replicon cells – cell-based, CellTiter-Glo luminescence, basal, 48 h, cytotoxicity control for HCV replication inhibitor project, primary screen (AID 1143).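 Note: Huh7 hepatoma cells carrying a hepatitis C replication reporter with no stimulus; test concentration not given here.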 Particulars: higher = more signal, called active from +8 up or from −8 down. Background: In antiviral work, replicon cells carry a viral genome segment that copies itself.
The nature of test [3]: Pseudomonas biofilm growth suppression – PAO1 strain, BacTiter-Glo luminescence, LB-PBS, primary screen (AID 1144). Particulars: P. aeruginosa PAO1 biofilm, 12 h, higher = more signal.
Test [4] in a line: basal CRE-LacZ reporter activity in PC12 – cell-based, unstimulated, primary screen (AID 1145). Particulars: no forskolin, luminescence, 4.5 h, higher = more signal, called active from +8 up or from −8 down.
Test [5] in a line: forskolin-driven CRE-LacZ activity in PC12 – cell-based, CRE-LacZ reporter, forskolin-stimulated, primary screen (AID 1146).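 Note: PC12 cells with 6xCRE LacZ reporter stimulated by forskolin 10 µM; beta-galactosidase reporter signal reflecting CREB driven transcription.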 Particulars: luminescence, 4.5 h, higher = more signal, called active from +8 up or from −8 down.
In test [6] the target is Streptavidin (Streptomyces avidinii) (UniProt P22629). In words: compounds binding control protein streptavidin – biophysical, small-molecule microarray, 635/667 nm fluorescence, artefact control for SMM compound annotation, primary screen (AID 1147).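 Note: signal reflects streptavidin binding to arrayed compounds as a control protein.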 Particulars: higher = more signal.
Test [7] in a line: probe aInhba binding on compound microarray – biochemical, small-molecule microarray, 635/667 nm fluorescence, primary screen (AID 1148).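 Note: score merges 667nm spot fluorescence with signal-to-noise for antibody binding to printed compounds.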 Particulars: higher = more signal.
In test [8] the target is Torsin-1A (Homo sapiens) (UniProt O14656). In words: TOR1A wild-type binding on microarray – cell lysate, small-molecule microarray, lysate, 635/667 nm, primary screen (AID 1149). Particulars: COS7 hTOR1A-WT lysate, 635 nm fluorescence, higher = more signal.
For test [9] the target is unchanged. Description: torsin A mutant lysate binding on microarrays – cell lysate, small-molecule microarray, COS7 lysate, 635/667 nm fluorescence, primary screen (AID 1150).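 Note: score pools 667 nm emission and signal to noise measuring lysate protein binding.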 Particulars: COS7 hTOR1A mutant lysate, 635 nm fluorescence, higher = more signal.
Test [10] relates to Sonic hedgehog protein (Shh). In words: Sonic hedgehog microarray binding compounds – biochemical, small-molecule microarray, 635/667 nm fluorescence, primary screen (AID 1151).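 Note: Shh protein binding to compounds spotted on small-molecule microarray slides; score combines spot fluorescence intensity with signal-to-noise across triplicate slides.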 Particulars: 635 nm fluorescence, higher = more signal.
Test [11] is described as follows: optical density shifts of acrAB sulA E. coli – strain DRC41, OD650, 48 h, E. coli filamentation inducer project, primary screen (AID 1152).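 Note: E. coli MC1000 strain DRC41 lacking acrAB efflux pump and sulA.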 Particulars: higher = more signal, called active from +8 up or from −8 down.
A short description of test [12]: probe aLefty1 binding on compound microarray – biochemical, small-molecule microarray, 635/667 nm fluorescence, primary screen (AID 1153).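 Note: score merges spot fluorescence with signal-to-noise ratio from the scanned slide images.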 Particulars: higher = more signal.
Test [13] can be described thus: plasmodial surface anion channel blockers, osmotic lysis – cell-based, P. falciparum Indochina, OD700, 1 h, primary screen (AID 1154). Particulars: P. falciparum Indochina infected RBC osmotic lysis, higher = more signal, called active from +8 up or from −8 down.
The nature of test [14]: plasmodial surface anion channel blockers, osmotic lysis – cell-based, P. falciparum Indochina, OD700, 2 h, primary screen (AID 1155).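 Note: lysis reports solute entry through the parasite surface anion channel PSAC.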 Particulars: P. falciparum Indochina infected erythrocytes, higher = more signal, called active from +8 up or from −8 down.
Test [15] in a line: changes in parasitized red cell lysis, either direction – P. falciparum Indochina, OD700, 3 h, PSAC antagonist project, primary screen (AID 1156). Particulars: P. falciparum-infected erythrocytes, osmotic lysis, higher = more signal, called active from +8 up or from −8 down.
A short description of test [16]: plasmodial surface anion channel blockers, osmotic lysis – cell-based, P. falciparum Indochina, OD700, 18 h, primary screen (AID 1157). Particulars: P. falciparum Indochina infected erythrocytes, osmotic lysis OD700, 18 h; higher = more signal, called active from +8 up or from −8 down.
The nature of test [17]: S6 kinase pathway phospho-S6 level changes – cell-based, A549, cytoblot, luminescence, serum-stimulated, primary screen (AID 1158).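 Note: serum-stimulated A549 lung adenocarcinoma cells; signal is phosphorylated S6 detected by cytoblot immunostaining with HRP secondary.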 Particulars: 5 h, higher = more signal.
Test [18] deals with NADPH oxidase 2 (Homo sapiens) (UniProt P04839). Description: compounds shifting NOX2 Amplex Red fluorescence – cell-based, HEK293-NOX2, PMA-stimulated, NOX inhibitor project, primary screen (AID 1159). Note: test concentration not given here. Particulars: 45 min, higher = more signal, called active from +8 up or from −8 down.
In test [19] the target is NADPH oxidase 4 (Homo sapiens) (UniProt Q9NPH5). In words: compounds shifting NOX4 Amplex Red fluorescence – cell-based, HEK293-NOX4, tetracycline-induced, NOX inhibitor project, primary screen (AID 1160). Particulars: HEK293-NOX4, Amplex Red H2O2 fluorescence, 45 min; higher = more signal, called active from +8 up or from −8 down.
Test [20] deals with NADPH oxidase 5 (Homo sapiens) (UniProt Q96PH1). In words: compounds shifting NOX5 Amplex Red fluorescence – cell-based, HEK293-NOX5, NOX inhibitor project, primary screen (AID 1161). Particulars: HEK293-NOX5, ionomycin, 45 min, higher = more signal.
NADPH oxidase 5 (Homo sapiens), sequence (Q96PH1 whole entry, looked up): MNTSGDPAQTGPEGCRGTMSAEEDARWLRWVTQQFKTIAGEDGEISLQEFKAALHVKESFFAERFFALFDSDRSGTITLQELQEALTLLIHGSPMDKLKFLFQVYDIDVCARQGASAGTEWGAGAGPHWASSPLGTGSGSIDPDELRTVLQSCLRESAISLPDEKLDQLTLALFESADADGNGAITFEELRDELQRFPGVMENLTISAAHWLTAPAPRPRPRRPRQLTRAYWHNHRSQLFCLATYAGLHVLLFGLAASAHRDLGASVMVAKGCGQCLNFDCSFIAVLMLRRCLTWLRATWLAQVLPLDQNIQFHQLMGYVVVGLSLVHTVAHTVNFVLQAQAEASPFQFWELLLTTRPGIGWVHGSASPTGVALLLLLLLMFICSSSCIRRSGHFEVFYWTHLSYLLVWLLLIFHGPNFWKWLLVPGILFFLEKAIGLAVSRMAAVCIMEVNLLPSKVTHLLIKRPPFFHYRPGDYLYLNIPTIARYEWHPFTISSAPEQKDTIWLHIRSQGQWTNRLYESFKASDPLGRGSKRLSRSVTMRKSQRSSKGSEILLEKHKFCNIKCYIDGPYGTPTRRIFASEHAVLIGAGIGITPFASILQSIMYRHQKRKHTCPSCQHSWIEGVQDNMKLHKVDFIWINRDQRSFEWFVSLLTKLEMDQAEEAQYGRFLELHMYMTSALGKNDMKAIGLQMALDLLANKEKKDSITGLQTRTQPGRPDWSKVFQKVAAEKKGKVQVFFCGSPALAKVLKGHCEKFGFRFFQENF

NADPH oxidase 2 (Homo sapiens), sequence (P04839 whole entry, looked up): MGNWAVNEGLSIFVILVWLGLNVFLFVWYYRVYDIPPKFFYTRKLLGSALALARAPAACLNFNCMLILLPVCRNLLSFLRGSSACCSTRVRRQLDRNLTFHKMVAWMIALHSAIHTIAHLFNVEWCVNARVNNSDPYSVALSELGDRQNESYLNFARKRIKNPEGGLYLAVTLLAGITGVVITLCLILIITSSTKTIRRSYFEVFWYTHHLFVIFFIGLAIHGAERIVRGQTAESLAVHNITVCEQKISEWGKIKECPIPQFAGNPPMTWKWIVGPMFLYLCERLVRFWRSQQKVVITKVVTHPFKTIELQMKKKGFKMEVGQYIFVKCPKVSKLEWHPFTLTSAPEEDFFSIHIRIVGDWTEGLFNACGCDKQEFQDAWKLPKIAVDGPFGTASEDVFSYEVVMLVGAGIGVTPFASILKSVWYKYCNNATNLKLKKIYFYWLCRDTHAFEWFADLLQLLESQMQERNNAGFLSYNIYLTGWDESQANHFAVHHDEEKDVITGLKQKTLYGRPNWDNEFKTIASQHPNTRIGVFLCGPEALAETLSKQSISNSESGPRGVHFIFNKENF
Torsin-1A (Homo sapiens), sequence (O14656 whole entry, looked up): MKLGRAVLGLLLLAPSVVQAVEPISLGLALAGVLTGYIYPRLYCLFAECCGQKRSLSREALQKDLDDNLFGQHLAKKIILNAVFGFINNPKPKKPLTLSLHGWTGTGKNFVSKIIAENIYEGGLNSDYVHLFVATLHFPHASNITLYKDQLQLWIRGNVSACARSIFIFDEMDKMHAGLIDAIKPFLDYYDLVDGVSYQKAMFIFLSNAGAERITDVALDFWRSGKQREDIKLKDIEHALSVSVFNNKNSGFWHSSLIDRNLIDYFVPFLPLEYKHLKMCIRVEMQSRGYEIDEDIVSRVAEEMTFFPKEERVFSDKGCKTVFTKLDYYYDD
Streptavidin (Streptomyces avidinii), sequence (P22629 whole entry, looked up): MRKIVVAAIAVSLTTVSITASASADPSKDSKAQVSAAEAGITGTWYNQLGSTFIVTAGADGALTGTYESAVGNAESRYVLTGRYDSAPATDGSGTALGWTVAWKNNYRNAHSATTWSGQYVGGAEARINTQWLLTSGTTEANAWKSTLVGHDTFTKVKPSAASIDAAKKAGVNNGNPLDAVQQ
NADPH oxidase 4 (Homo sapiens), sequence (Q9NPH5 whole entry, looked up): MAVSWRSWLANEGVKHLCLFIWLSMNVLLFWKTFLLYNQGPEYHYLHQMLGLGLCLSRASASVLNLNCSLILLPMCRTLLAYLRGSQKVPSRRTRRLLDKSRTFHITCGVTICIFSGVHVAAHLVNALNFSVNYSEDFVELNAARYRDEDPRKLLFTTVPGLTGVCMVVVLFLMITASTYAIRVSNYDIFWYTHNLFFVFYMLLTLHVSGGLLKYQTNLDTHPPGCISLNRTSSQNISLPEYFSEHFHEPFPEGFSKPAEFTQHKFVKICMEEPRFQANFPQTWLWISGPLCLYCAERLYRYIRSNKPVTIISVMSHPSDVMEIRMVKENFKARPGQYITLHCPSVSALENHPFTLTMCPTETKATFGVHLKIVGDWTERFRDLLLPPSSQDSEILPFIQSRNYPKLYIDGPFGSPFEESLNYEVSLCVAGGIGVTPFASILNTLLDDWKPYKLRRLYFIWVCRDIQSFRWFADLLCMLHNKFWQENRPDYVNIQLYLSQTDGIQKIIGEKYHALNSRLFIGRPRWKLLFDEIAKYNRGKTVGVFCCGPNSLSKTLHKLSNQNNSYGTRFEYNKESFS

Take `Cc1ccc(S[C@]2(C(=O)NCCN3CCOCC3)CC(=O)N(C(C)C)[C@@H]2c2ccc(CO)cc2I)cc1`: the composite z-score in [1] was -0.141; in test [6], -0.676; in test [7] it was 0.0228; in test [8], -0.533; in test [9] it was -0.26; in test [10] it was -0.0348. In test [12], this compound gave a composite z-score of 0.11. The z-score is -2.88 (inactive) in test [2]; -0.121 (inactive) in test [3]; -0.116 (inactive) in test [4]; -0.395 (inactive) in test [5]; 3.66 (inactive) in test [11]; 7.56 (inactive) in test [13]. In addition, the z-score in [14] was 0.308 (inactive); in test [15] it was 0.651 (inactive); in [16] it was -0.511 (inactive); in test [17], 1.86; in [18], -0.491 (inactive); in test [19], -1.24 (inactive). Besides, in [20], the z-score stood at 1.07.
Turning to `COc1cc(CO)cc(I)c1O[C@H]1C=C(C(=O)NCCO)C[C@@H](N(CCN2CCOCC2)C(=O)C2CCCO2)[C@@H]1O` (stereo not given in full), the composite z-score in [1] is -0.103; in test [6], -0.0582; in test [7] it was -0.256; in test [8], 0.404; in test [9], 0.0245; in test [10] it was -0.203. The compound further yielded a composite z-score in [12] of -0.245. Also, the z-score in test [2] was 0.0418 (inactive); in [3], -0.137 (inactive); in test [4], 0.497 (inactive); in test [5] it was -1.04 (inactive); in [11], 2.39 (inactive); in test [13] it was 0.961 (inactive). Besides, the z-score in test [14] was -0.339 (inactive); in test [15], 0.483 (inactive); in [16], 0.108 (inactive); in [17] it was 0.545; in test [18], -0.842 (inactive); in test [19], 0.225 (inactive). Also, the z-score in test [20] was 0.235.
For the compound `C=CCNC(=O)[C@@H]1[C@H]2C(=O)O[C@H](c3ccccc3)[C@H](c3ccccc3)N2[C@H](c2ccc(O)cc2)[C@@]12C(=O)Nc1ccc(C#CC3=CCCCC3)cc12`, the composite z-score in [1] came out at 0.779; in test [6], 1.72; in test [7], 1.05; in [8], 0.857; in [9] it was 0.975; in [10], 2.03. Besides, the composite z-score in [12] turned out to be 1.56. The z-score is -4.01 (inactive) in test [2]; -0.909 (inactive) in test [3]; 0.119 (inactive) in test [4]; -0.679 (inactive) in test [5]; -0.396 (inactive) in test [11]; 1.71 (inactive) in [13]. Also, the z-score in test [14] is 0.959 (inactive); in test [15], -0.587 (inactive); in test [16] it was 1.08 (inactive); in [17] it was -0.424; in test [18], 1.51 (inactive); in test [19], 0.391 (inactive). Besides, in test [20], the z-score came out at 0.578.
In the case of `CN(C)C(=O)[C@]1(CCS(=O)(=O)c2ccccc2)N=C(c2ccc(OCCCO)cc2)O[C@@H]1c1ccccc1CN=[N+]=[N-]`, the composite z-score was 0.485 in [1]; 1.54 in test [6]; -0.0332 in [7]; 0.408 in test [8]; 0.927 in test [9]; -0.405 in test [10]. Further, the composite z-score in [12] was 0.342. For the same compound, the z-score in test [2] is -0.915 (inactive); in test [3], -0.813 (inactive); in test [4] it was 0.0686 (inactive); in [5], 0.236 (inactive); in [11] it was 0.0558 (inactive); in test [13], 25.5 (active). For the same compound, the z-score in test [14] was 14.6 (active); in test [15], 1.47 (inactive); in test [16], 1.57 (inactive); in test [17] it was 0.131; in test [18], -0.163 (inactive); in [19], 2.09 (inactive). For the same compound, in [20], the z-score was -0.658.
